Experimental data published in ChEMBL document CHEMBL1961873, “Compounds: GSK PKIS; Assays: Nanosyn kinase panel” (2012).

What was measured:
[1] = biological target: T1, Muscle, skeletal receptor tyrosine-protein kinase (Homo sapiens) (UniProt O15146); details: at 1 µM;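 note: reported value is the mean percent inhibition of MuSK kinase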
T1 sequence (whole entry): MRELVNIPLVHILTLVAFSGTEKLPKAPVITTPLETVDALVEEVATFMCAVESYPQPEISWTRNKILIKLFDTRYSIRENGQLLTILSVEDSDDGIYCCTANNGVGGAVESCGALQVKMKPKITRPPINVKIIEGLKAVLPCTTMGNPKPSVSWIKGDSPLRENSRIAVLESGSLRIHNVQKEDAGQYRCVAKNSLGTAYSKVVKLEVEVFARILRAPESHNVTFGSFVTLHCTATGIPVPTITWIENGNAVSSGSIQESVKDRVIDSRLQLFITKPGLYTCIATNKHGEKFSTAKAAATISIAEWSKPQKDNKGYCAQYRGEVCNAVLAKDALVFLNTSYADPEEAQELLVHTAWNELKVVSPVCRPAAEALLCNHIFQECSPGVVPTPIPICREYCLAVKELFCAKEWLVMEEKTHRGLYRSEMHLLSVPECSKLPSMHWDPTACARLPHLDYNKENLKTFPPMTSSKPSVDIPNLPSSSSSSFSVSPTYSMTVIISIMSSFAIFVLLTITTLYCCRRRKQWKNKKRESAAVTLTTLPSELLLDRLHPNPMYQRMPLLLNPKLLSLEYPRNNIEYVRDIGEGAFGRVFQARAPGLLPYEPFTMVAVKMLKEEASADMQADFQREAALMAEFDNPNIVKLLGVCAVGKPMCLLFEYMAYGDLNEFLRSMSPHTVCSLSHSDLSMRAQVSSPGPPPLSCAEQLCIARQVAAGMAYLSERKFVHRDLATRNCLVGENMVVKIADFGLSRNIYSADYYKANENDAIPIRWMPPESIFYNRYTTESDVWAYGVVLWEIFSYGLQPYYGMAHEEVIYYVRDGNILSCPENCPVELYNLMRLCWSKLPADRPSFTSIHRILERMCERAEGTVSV

[2] = biological target: Platelet-derived growth factor receptor alpha (Homo sapiens) (UniProt P16234); details: at 0.1 µM
Platelet-derived growth factor receptor alpha (Homo sapiens), sequence (P16234 whole entry): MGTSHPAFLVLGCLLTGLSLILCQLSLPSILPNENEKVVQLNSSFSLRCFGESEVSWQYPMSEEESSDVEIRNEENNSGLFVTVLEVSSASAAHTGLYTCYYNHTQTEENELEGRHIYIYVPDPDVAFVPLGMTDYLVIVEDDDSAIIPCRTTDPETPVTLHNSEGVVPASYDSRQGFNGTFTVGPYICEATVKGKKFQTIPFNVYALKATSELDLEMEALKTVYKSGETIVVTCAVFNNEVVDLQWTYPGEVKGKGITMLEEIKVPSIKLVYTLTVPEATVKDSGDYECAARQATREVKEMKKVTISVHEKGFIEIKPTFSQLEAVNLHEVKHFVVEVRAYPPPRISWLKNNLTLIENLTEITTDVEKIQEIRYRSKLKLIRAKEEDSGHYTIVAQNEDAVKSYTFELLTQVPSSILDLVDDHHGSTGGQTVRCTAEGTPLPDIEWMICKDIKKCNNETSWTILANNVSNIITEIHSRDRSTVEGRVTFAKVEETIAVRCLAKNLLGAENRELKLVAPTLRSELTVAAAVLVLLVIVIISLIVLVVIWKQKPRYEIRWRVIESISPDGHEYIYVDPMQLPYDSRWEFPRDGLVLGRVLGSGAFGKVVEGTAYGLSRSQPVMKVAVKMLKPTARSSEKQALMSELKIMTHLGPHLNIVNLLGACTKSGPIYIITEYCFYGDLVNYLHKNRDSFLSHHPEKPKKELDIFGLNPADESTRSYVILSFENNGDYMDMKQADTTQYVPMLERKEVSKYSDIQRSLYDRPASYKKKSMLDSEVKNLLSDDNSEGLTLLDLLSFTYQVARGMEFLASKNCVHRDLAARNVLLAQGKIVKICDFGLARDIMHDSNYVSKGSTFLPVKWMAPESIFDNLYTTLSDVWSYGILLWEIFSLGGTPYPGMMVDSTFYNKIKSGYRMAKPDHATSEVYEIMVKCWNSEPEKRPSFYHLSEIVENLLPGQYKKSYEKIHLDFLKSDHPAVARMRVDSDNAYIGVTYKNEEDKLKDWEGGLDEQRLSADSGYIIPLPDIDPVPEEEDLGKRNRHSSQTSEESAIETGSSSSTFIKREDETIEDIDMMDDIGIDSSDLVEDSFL

[3] = biological target: Platelet-derived growth factor receptor alpha (Homo sapiens) (UniProt P16234); details: at 1 µM
[4] = tested on: Platelet-derived growth factor receptor alpha (Homo sapiens), P16234 [D842V]; details: at 0.1 µM
Platelet-derived growth factor receptor alpha (Homo sapiens), P16234 [D842V], sequence (P16234 whole entry D842V): as the sequence (P16234 whole entry) above, with D842V counted along it

[5] = tested on: Platelet-derived growth factor receptor alpha (Homo sapiens), P16234 [D842V]; details: at 1 µM
[6] = tested on: Platelet-derived growth factor receptor alpha (Homo sapiens), P16234 [T674I]; details: at 0.1 µM
Platelet-derived growth factor receptor alpha (Homo sapiens), P16234 [T674I], sequence (P16234 whole entry T674I): as the sequence (P16234 whole entry) above, with T674I counted along it

[7] = tested on: Platelet-derived growth factor receptor alpha (Homo sapiens), P16234 [T674I]; details: at 1 µM
[8] = tested on: Platelet-derived growth factor receptor alpha (Homo sapiens), P16234 [V561D]; details: at 0.1 µM
Platelet-derived growth factor receptor alpha (Homo sapiens), P16234 [V561D], sequence (P16234 whole entry V561D): as the sequence (P16234 whole entry) above, with V561D counted along it

[9] = tested on: Platelet-derived growth factor receptor alpha (Homo sapiens), P16234 [V561D]; details: at 1 µM
[10] = biological target: Platelet-derived growth factor receptor beta (Homo sapiens) (UniProt P09619); details: at 0.1 µM;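 note: reported value is the mean percent inhibition of the kinase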
Platelet-derived growth factor receptor beta (Homo sapiens), sequence (P09619 whole entry): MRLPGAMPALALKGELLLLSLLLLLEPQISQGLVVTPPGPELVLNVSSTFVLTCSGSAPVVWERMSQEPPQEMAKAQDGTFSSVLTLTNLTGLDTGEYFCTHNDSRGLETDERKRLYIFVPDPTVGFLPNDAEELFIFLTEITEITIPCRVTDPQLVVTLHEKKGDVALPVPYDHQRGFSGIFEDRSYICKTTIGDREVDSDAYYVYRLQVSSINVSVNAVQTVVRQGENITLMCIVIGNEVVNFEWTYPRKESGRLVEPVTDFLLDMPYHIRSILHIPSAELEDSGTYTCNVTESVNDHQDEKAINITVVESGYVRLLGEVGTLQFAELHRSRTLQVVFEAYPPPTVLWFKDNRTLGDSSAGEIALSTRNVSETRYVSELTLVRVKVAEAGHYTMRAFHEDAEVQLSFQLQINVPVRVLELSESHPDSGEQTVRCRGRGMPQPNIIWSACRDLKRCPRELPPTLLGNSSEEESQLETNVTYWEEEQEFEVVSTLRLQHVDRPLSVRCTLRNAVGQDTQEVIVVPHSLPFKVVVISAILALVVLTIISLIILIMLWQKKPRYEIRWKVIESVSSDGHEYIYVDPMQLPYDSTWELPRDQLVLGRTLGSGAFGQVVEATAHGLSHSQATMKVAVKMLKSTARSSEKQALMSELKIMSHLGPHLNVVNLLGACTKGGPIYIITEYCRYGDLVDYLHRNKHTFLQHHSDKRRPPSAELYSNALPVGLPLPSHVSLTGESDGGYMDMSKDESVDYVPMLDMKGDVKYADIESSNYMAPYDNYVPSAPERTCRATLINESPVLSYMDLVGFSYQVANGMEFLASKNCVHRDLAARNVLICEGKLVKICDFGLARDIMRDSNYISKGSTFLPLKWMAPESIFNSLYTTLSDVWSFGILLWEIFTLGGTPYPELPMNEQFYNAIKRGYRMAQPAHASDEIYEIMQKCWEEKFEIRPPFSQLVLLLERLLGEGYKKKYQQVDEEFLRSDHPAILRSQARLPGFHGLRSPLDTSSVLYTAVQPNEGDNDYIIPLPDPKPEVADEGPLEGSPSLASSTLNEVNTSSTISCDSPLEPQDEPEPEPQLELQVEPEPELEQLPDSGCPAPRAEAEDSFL

SMILES | inhibition [1] [%] | inhibition [2] [%] | inhibition [3] [%] | inhibition [4] [%] | inhibition [5] [%] | inhibition [6] [%] | inhibition [7] [%] | inhibition [8] [%] | inhibition [9] [%] | inhibition [10] [%]
NS(=O)(=O)c1ccc(N/C=C2\C(=O)Nc3ccc4ncsc4c32)cc1 | 51.2 | 54.4 | 86.9 | 55.5 | 91.5 | 15.1 | 60.9 | 48.2 | 90.9 | 56.5
COc1cc(C=NNc2ncnc3c2cnn3Cc2ccccc2)ccc1O | 17.2 | 9.07 | 43.3 | 6.24 | 42.1 | -1.14 | 1.46 | 6.77 | 34.3 | 6.26
Fc1ccc(-c2ncn(C3CCNCC3)c2-c2ccnc(Oc3ccccc3)n2)cc1 | -0.77 | 5.35 | 9.51 | 2.07 | 4 | 1.52 | 5.42 | 2.95 | 5.32 | 3.81
NS(=O)(=O)c1ccc(-c2ccc3c(NC(=O)C4CC4)n[nH]c3c2)cc1 | 8.82 | 5.05 | 15.1 | 1.45 | 5.77 | 2.04 | 1.43 | -0.07 | 8.8 | 6.55
NC(=O)c1sc(-n2cnc3cc(C(F)(F)F)ccc32)cc1OCc1ccccc1Br | -0.86 | 7.64 | 6.52 | 4.16 | 5.38 | 3.44 | 2.59 | 3.5 | 4.58 | 3.03
CCn1c(-c2nonc2N)nc2c(C#CC(C)(C)O)ncc(OC[C@@H]3CCCN3)c21 | -3.74 | 5.65 | 24.4 | 7.78 | 44.4 | 4.92 | 26.6 | 2.28 | 22.3 | 8.36
Cc1cc(-c2ccco2)cc(C)c1/C=C/c1cncc(-c2nn[nH]n2)c1 | -4.43 | 5.56 | 9.36 | 3.41 | 3.27 | 2.56 | 3.42 | 2.25 | 7 | 0.05
CCn1c(-c2nonc2N)nc2c(C#CC(C)(C)O)nc(O[C@@H](CN)c3ccccc3)cc21 | 1.93 | 32 | 70.5 | 49.8 | 89.5 | 34.5 | 86.8 | 29.6 | 79.3 | 50.3
Nc1nonc1-c1nc2cnccc2n1C1CCCCC1 | 3.94 | 3.7 | 18.1 | 2.4 | 16.9 | 1.78 | 19.5 | 2.95 | 14.4 | 4.64
CCn1c(-c2nonc2N)nc2c(C#CC(C)(C)O)ncc(OCC3CCNCC3)c21 | 3.71 | 9.32 | 28.6 | 4.23 | 34.4 | 7.44 | 29.9 | 5.4 | 16.6 | 12.1
COc1cccc(COc2cc(-n3cnc4ccccc43)sc2C(N)=O)c1 | -3.86 | 4.14 | 14.5 | 0.88 | 6.81 | 1.86 | -0.65 | 0.87 | 5.54 | 0.6
COc1cc2c(cc1Nc1nc(Nc3ccsc3C(N)=O)c3cc[nH]c3n1)N(C(=O)CN(C)C)CCC2 | 28.6 | 11.4 | 26.1 | 2.44 | 3.25 | 1.93 | 2.94 | 3.24 | 13.9 | 10.4
CCn1c(-c2nonc2N)nc2c(C#CCN)ncc(OCCCN)c21 | 12.2 | 7.42 | 11.7 | 0.26 | 8.54 | 2.16 | 5.96 | 4.02 | 3.51 | 9.08
COc1cccc(-n2ncc3c(N/N=C/c4ccncc4)ncnc32)c1 | 45.6 | 43 | 79.5 | 44.4 | 87.3 | 25.4 | 82.4 | 40.4 | 84.7 | 45
